CYP2C9 inhib – blockers of cytochrome P450 2C9 activity – biochemical, luminescence, ADME assay, primary screen. 96,000 compounds, 20% hits. AID 777, 2007. inhibition, % at 5 µM. CYP2C9 Supersomes, luciferin-H conversion. P11712;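 active means blocking of liver enzyme CYP2C9 beyond about 50% at 5 µM, limit read from the data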
Target sequence (P11712 whole entry, looked up): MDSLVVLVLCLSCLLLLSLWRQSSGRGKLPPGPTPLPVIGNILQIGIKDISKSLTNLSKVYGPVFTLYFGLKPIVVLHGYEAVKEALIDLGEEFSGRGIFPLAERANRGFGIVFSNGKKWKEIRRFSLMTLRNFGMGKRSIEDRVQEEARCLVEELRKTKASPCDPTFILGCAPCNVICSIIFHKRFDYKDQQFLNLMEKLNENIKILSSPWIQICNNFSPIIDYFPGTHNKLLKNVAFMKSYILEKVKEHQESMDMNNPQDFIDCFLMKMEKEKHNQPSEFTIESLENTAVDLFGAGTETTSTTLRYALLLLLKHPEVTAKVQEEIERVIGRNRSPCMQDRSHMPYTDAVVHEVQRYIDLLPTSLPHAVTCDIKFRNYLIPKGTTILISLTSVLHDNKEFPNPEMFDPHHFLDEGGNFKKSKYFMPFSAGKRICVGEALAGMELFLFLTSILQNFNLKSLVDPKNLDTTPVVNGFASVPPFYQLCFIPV
CYP2C19 activ – human CYP2C19 activators, primary screen, biochemical, luminescence. recombinant CYP2C19, luciferin-H EGE luminescence; active compounds read high; 0 = fully inhibited enzyme, 1 = untreated enzyme. activation factor at 5 µM. 96,000 tested, under 10 active. AID 1025, 2008;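 active means activation factor of at least 2 at 5 µM in the primary screen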;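 further: 0 = wells with 2.5 mM tranylcypromine and 1 = vehicle-only wells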
Measles CPE – compounds protecting cells from measles virus cytopathic effect, primary screen, measles RdRp inhibitor project, single point, MLSMR library, absorbance; Measles virus-infected cells, CPE protection; protection (pct of control), % at 4 µM; 140,000 compounds, 1.5% hits; in the data active means protection mostly above about 24%, no sharp cut-off; inactive means mostly below about 26%
CYP2C19 inhib – blockers of cytochrome P450 2C19 activity – biochemical, luminescence, ADME assay, primary screen; P33261; CYP2C19 Supersomes, luciferin-H EGE luminescence, 30 min; inhibition, % at 5 µM; 96,000 compounds, 21% hits; AID 778, 2007;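 active means CYP2C19 inhibition above a set limit at 5 µM in the primary screen, cut at about 50% in these data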;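 further: plate controls were negative control wells for no effect and 2.5 mM tranylcypromine positive control for full effect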
CYP2C9 act – human CYP2C9 activators, primary screen, biochemical, luminescence | Cytochrome P450 2C9 (Homo sapiens), P11712 | recombinant CYP2C9, luciferin-H conversion; active compounds read high; factor 1 = untreated enzyme, 0 = blocked | activation factor at 5 µM | 96,000 compounds, 1.4% hits | AID 1024, 2008;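 active means activation factor of 2 or more for CYP2C9 at a 5 µM dose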;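 further: 0 = sulfaphenazole-blocked wells and 1 = vehicle-only wells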
Starred values were filed as active, the others as inactive; · = not tested or not shown. Only some compounds are listed: those with a hit (about 22% of all), similar ones and a draw of the others.

SMILES	CYP2C9 inhib	CYP2C19 activ	Measles CPE	CYP2C19 inhib	CYP2C9 act
O=C(COc1ccccc1Cl)NCCCN1CCOCC1	3	0.4	4	57*	1
O=C(c1cc2ccccc2oc1=O)N1CCN(c2ccccn2)CC1	9	0.2	1	77*	0.9
Cc1ccc(S(=O)(=O)Nc2cccc3ncccc23)s1	-154	0.6	1	45	2.5*
O=C1CC(c2ccc(F)cc2)Cc2nc(N3CCOCC3)ncc21 (stereo not drawn)	25	0.2	6	77*	0.8
c1cncc(-c2nnc(SCc3nc4ccccc4[nH]3)o2)c1	39	0.3	1	70*	0.6
CC(C)NC(=O)c1ccc(CS(=O)(=O)c2ccc(Br)cc2)o1	46	0.9	8	13	0.5
Cc1c(C)c2ccc(OS(C)(=O)=O)c(C)c2oc1=O	·	·	16	·	·
C=C(C)c1cccc(C(C)(C)NC(=O)NCCCN2CCCC2=O)c1	13	0.9	21	11	0.9
COc1ccccc1OCC(=O)N(Cc1nc(-c2ccc(Cl)cc2)no1)C(C)C	-64	0.2	4	78*	1.6
COc1ccc(-c2nc3c(n2O)CCCC3=O)cc1OC	-7	1.1	89*	-5	1.1
Cc1cnc(NC(=O)COc2ccccc2Cl)s1	12	0.8	16	20	0.9
COC(=O)c1ccc2nc(Nc3nc4c(F)cc(F)cc4s3)sc2c1	·	·	4	·	·
CN(C(=O)CSc1nc2ccccc2n1CCc1ccccc1)C1CCS(=O)(=O)C1 (stereo not drawn)	6	0.3	4	68*	0.9
C/C(CCc1ccc2c(c1)OCO2)=N\N=C(/N)SC1CC(=O)N(c2ccc(Cl)cc2)C1=O (stereo not drawn)	55*	0.8	22	24	0.5
CCCCCCn1c(C(C)NC(=O)c2ccco2)nc2ccccc21 (stereo not drawn)	56*	0.6	10	42	0.4
CCCCOc1ccc(C(=O)NCCCC(=O)N2CCCCC2)cc1	15	0.9	5	11	0.9
Cn1c(=O)c2c(nc(N3CCOCC3)n2C)n(C)c1=O	0	1	2	3	1
CCOC(=O)c1ccc(C(=O)OCC)c(NC(=S)Nc2ccc([N+](=O)[O-])cc2OC)c1	·	·	24	·	·
N#CC1=C(N)OC2=C(C(=O)CCC2)C1c1ccsc1 (stereo not drawn)	28	0.4	4	57*	0.7
COc1ccc(Cl)cc1NC(=O)C(C)NC(c1ccccc1)c1ccccc1 (stereo not drawn)	·	·	5	·	·
COC(=O)c1ccc(NC(=O)CN(c2ccc(C)cc2)S(=O)(=O)c2c(C)nn(C)c2C)cc1	26	0.9	12	14	0.7
Cc1snc(S(=O)(=O)Cc2c(Cl)cccc2Cl)c1C#N	29	0.3	17	67*	0.7
N#Cc1c2n(c3c(=O)n(Cc4ccccc4)cnc13)CCCC2	82*	0	5	98*	0.2
Cc1ccccc1-c1nc(CS(=O)(=O)CC(=O)NCCCN2CCCC2=O)c(C)o1	23	1.1	21	-11	0.8
O=C1CC(NCc2ccco2)C(=O)N1CCc1ccccc1 (stereo not drawn)	2	0.5	27	48	1
SMILES	CYP2C9 inhib	CYP2C19 activ	Measles CPE	CYP2C19 inhib	CYP2C9 act
CC(C)NC(=O)C1CCN(Cc2cnn(-c3ccccc3)c2-n2cccc2)CC1	-7	1.2	5	-16	1.1
CCCSC(=O)N(CC)CC(=O)Nc1c(CC)cccc1CC	62*	0.3	9	66*	0.4
Cc1ccc(-n2c(=O)[nH]cc(C(=O)N3CCc4ccccc43)c2=O)cc1C	11	1	8	0	0.9
COc1ccc(C)cc1NC(=O)CN1CCN(S(=O)(=O)c2ccc(Cl)cc2)CC1	65*	0.3	2	66*	0.4
COc1ccc(OC)c(NS(=O)(=O)c2cc(OC)ccc2OC)c1	59*	0	8	96*	0.4
CCCC1CC(CSc2ncn[nH]2)OC1=O (stereo not drawn)	·	·	6	·	·
O=c1[nH]c(CN(CCc2ccccc2)S(=O)(=O)c2ccc(Cl)cc2)nc2ccccc12	·	·	12	·	·
COc1cc2c(cc1OC)CN(Cc1ccc(C)s1)CC2	33	0.1	13	86*	0.7
COc1ccc(NC(=O)C2CCCN(c3c4c(nc5ncnn35)CCC4)C2)cc1 (stereo not drawn)	80*	0.7	2	31	0.2
COc1ccc(N2CCN(C(=S)Nc3cc(C)cc(C)c3)CC2)cc1	-3	0.9	7	11	1
COc1ccc(C2Nc3ccccc3C(=O)N2Cc2ccco2)cc1COc1ccc(NC(C)=O)cc1 (stereo not drawn)	100*	0.2	7	85*	0
O=C(c1cc2n(n1)C(C(F)(F)F)CC(c1ccco1)N2)N1CCN(c2ccccn2)CC1 (stereo not drawn)	37	1.1	12	-8	0.6
CSc1cccc(NC(=O)c2ccco2)c1	-16	0.4	6	58*	1.2
CC1Cc2ccccc2N1C(=O)CSc1nnnn1C(C)C (stereo not drawn)	52*	0.6	14	40	0.5
COc1ccc(C(=O)SC2=NCCS2)cc1OC	-109	0.8	22	25	2.1*
Cc1sc(NC(=O)CSc2nnc(-c3ccc(F)cc3)o2)c(C#N)c1C	72*	0.3	27	70*	0.3
O=C(c1ccc(CS(=O)(=O)c2c(Cl)cccc2Cl)o1)N1CCN(c2ccccn2)CC1	0	0.1	16	93*	1
CC(=O)c1ccc(NC(=O)CCCN2C(=O)/C(=C/C(C)=C/c3ccccc3)SC2=S)cc1	·	·	4	·	·
O=C(NCCC1=CCCCC1)c1ccc(Cl)c(S(=O)(=O)Nc2ccccc2)c1	69*	0.6	3	40	0.3
COC(=O)c1ccc(NS(=O)(=O)c2ccc3c(c2)oc(=O)n3C)cc1	90*	0.1	8	89*	0.1
C=CCCCOc1ccc(C(=O)O)cc1	7	0.9	5	14	0.9
CC1CC(C(F)F)n2nc(C(=O)Nc3sc4c(c3C#N)CCC(C(C)(C)C)C4)nc2N1 (stereo not drawn)	·	·	4	·	·
O=C(O)C1C2C=CC(O2)C1C(=O)NCCCn1ccnc1 (stereo not drawn)	11	0.7	17	26	0.9
Cc1cccc(C)c1NC(=O)CSc1nnc(-c2ccncc2)n1Cc1ccco1	67*	0.3	8	73*	0.3
COc1ccc(C(=O)NC(=S)N2CCCCC2)cc1[N+](=O)[O-]	·	·	35	·	·
SMILES	CYP2C9 inhib	CYP2C19 activ	Measles CPE	CYP2C19 inhib	CYP2C9 act
N#Cc1c2n(c3c(=O)n(CC(=O)c4ccc([N+](=O)[O-])cc4)cnc13)CCCCC2	·	·	2	·	·
COc1ccc(CCNC(=O)c2ccc3nc(-c4ccco4)c(-c4ccco4)nc3c2)cc1OC	34	0.8	5	20	0.7
COC(=O)C1=C(C)NC(C)=C(C(=O)OC)C1C(=O)OCCN1C(=O)c2ccccc2C1=O	71*	0.2	8	80*	0.3
COC(=O)c1[nH]c2ccc(F)cc2c1NC(=O)CCN1CCN(C(=O)c2ccco2)CC1	33	0.7	5	31	0.7
CCOCc1cnc(C)nc1NCC(=O)c1c(C)[nH]c2ccccc12	-2	1	5	2	1
COc1ccccc1OCc1ccc(C(=O)NCc2cccnc2)o1	2	0.5	6	49	1

Source: PubChem (several laboratories)
